Measurements from PubChem BioAssay (NCATS).
Results filed as inconclusive are left out. A call without a number means that no potency is given here. Where a structure was tested more than once in an assay, its records may differ in their call. Calls of active or inactive are those of the source. Calls follow the shape of the dose curve; as a rule, active = well fitted inhibition curve with a large enough effect; inconclusive = small, poorly fitted or top-dose-only effect, or effect the other way; inactive = flat fitted curve, though single readings scatter.

Assay: qHTS for Inhibitors of Plasmodium falciparum (GB4) proliferation (AID 504315); also: nearly all actives have a fitted effect of over 50% in size
Details: P. falciparum GB4 in erythrocytes, SYBR Green DNA, 72 h; series mostly up to 6.7 µM
Summary of the method: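 Parasite growth measured as SYBR Green DNA fluorescence (ex 485, em 535 nm) after overnight lysis following 72 h culture at 37 °C, 0.3% parasitemia, 2.5% hematocrit. Values normalized against DMSO and 0.29 uM artemisinin controls, with plate-stack correction.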
Potency is read from the fitted curve at half-maximal effect.

Row | SMILES | Potency
1 | CC=COC(=O)N[C@@H](c1ccccc1)[C@]1(C(C)=O)CCOC1=O | inactive
2 | C[C@H]1CC[C@H]2C(=O)N[C@H](Cc3ccccc3)C(=O)N2[C@H]1c1ccccc1 | inactive
3 | COc1cc2c(cc1OC)[C@@H]1O[C@](c3ccsc3)(C2)Oc2cc(-c3ccccc3)oc(=O)c21 | inactive
4 | CCOC(=O)CN1C(=O)[C@]2(O[C@H](C)CC3=CCCC32)c2c(Br)cccc21 (some centres undefined) | inactive
5 | C[C@H](ON=C1[C@H]2CCn3c(=O)n(-c4ccccc4)c(=O)n3[C@@H]2[C@H](O)[C@@H]2O[C@H]12)c1cn([C@H](CO)Cc2ccccc2)nn1 | inactive
6 | C=CCOC(=O)C(C(C)=O)[C@@H](NC(=O)OC)c1cccs1 (some centres undefined) | inactive
7 | Cc1cc(O)cc(O)c1C(=O)OC1(C)C(=O)C=C2C=C(C=CC(=O)O)OC=C2C1=O (centres undefined) | inactive
8 | COC(=O)C(C(C)=O)[C@@H](NC(=O)NCc1ccccc1)c1ccccc1 (some centres undefined) | inactive
9 | CCN1C(=O)N(S(=O)(=O)c2ccc(C)cc2)C(c2ccccc2)C(C(=O)OC)=C1C (centres undefined) | inactive
10 | Cc1cc(C)cc(CO[C@H]2C=C[C@@H](c3ccccc3)O[C@H]2CO)c1 | inactive
11 | COC(=O)CC=C1c2ccccc2[C@@H](NC(=O)OC)[C@@H]1C | inactive
12 | CCCCc1cc2c(cn1)=C(OC(=O)CCC(=O)OC)C(C)(OC(=O)CC)C(=O)C=2 (centres undefined) | 1.69 µM (active)
13 | CC(=O)OC[C@H]1O[C@H](CC=NOC[C@@H](O)[C@H]2O[C@@H]3OC(C)(C)O[C@H]3[C@@H]2O)C=C[C@H]1OC(C)=O | inactive
14 | CCN1C(=O)NC(c2ccc(Br)cc2)C(C(C)=O)=C1C (centres undefined) | inactive
15 | N#CCCN(CC#Cc1ccccc1)OCc1ccccc1 | inactive
16 | COC(=O)NC(C=Cc1ccccc1)C(C(C)=O)C(=O)OC (centres undefined) | inactive
17 | C(#C[C@@H]1C=C[C@H]2OC(c3ccccc3)OC[C@H]2O1)c1ccccc1 (some centres undefined) | inactive
18 | COC(=O)N[C@@H](CCc1ccccc1)[C@]1(C(=O)OC)CCCC1=O | inactive
19 | COC(=O)C1=C(C(=O)OC)[C@@H]2N(C)c3ccccc3[C@@]23CCC(=O)N(CC(C)C)C3=N1 | inactive
20 | CC(CCN1CCCCc2nc(C)c(C)cc21)=NO[C@H](C)c1cn([C@@H]2COC[C@@H]2O)nn1 | inactive

Row | SMILES | Potency
21 | C=C(C#Cc1ccc(OC)cc1)CCN1C=C(C(=O)OCC)C(c2ccccc2)NC1=O (centres undefined) | inactive
22 | COCCN1C=C2C(=O)C(C)(OC(=O)C3CCCC3)C(=O)C(c3ccccc3)=C2C=C1CCCC(=O)OC (centres undefined) | inactive
23 | C[C@H]1CCCC(=O)N[C@@H](c2ccccc2)[C@@H](C)CCCC(=O)N[C@@H]1c1ccccc1 | inactive
24 | COc1ccc(-c2nc3c(c4c2C[C@H](c2ccccc2)OC4)CN(C(=O)N[C@@H](C)c2ccccc2)CC3)c(C)c1 | inactive
25 | COCn1c2ccccc2c2nnc(C(=O)O)nc21 | inactive
26 | CCN1C(=O)[C@@H]2[C@H]3[C@H](O)[C@H](O)CC(=NOCC[C@@H]4C=C[C@H](OC(C)=O)[C@@H](COC(C)=O)O4)[C@@H]3CC[C@H]2C1=O | inactive
27 | COC(=O)[C@H](Cc1ccccc1)NC(=O)O[C@@H]1C(=O)c2cc(Br)ccc2O[C@H]1c1ccc2c(c1)OCO2 | inactive
28 | COC(=O)[C@H](COC(C)(C)C)NC(=O)O[C@@H]1C(=O)c2cc(Br)ccc2O[C@H]1c1ccc2c(c1)OCO2 | inactive
29 | C=C(C)C(=O)C=Cc1ccc(Br)cc1 | inactive
30 | COc1ccc(-c2nc(-c3ccccc3)c(NC(C)(C)C)o2)cc1 | 1.69 µM (active) and inactive
31 | CCOC(=O)CCN1C(=O)[C@@H]2[C@H]3[C@H](O)[C@H](O)CC(=NNC(=O)OCc4ccccc4)[C@H]3CC[C@H]2C1=O | inactive
32 | CCOC(=O)N1C2=NC(C(=O)OC)=C(C(=O)OC)[C@@H]3N(Cc4ccccc4)c4ccccc4[C@]23C[C@H]1C(=O)OC | inactive
33 | COC(=O)CC=C[C@@H](C)[C@H](NC(=O)OCC(Cl)(Cl)Cl)c1cccc(OC)c1 | inactive
34 | COC(=O)C12CC3(CCC4C5C(C(OCc6ccccc6)C41)C52)OCCO3 (centres undefined) | inactive
35 | CCN1C(=NCCc2cccnc2)NC(CCc2ccccc2)C(C(=O)OC)=C1C (centres undefined) | inactive
36 | COC(=O)C1=C(C)N(CCC(C)O[Si](C)(C)C(C)(C)C)C(=O)N(C(C)=O)C1c1ccccc1 (centres undefined) | inactive
37 | C=CCOC(=O)NC(c1ccc(F)c(F)c1)S(=O)(=O)c1ccc(Cl)cc1 (centres undefined) | inactive
38 | CCOC(=O)OC[C@H]1O[C@H](C#Cc2ccc(C)cc2C)C=C[C@H]1OC(=O)OCC | inactive
39 | CCN(CC)CCCN=C1NC(c2cccc(C(F)(F)F)c2)C(C(=O)OC)=C(C)N1CC (centres undefined) | inactive
